Reference: PubChem BioAssay (NCI)
Several values for one entry are separate records, joined by “and”; a condition that tells them apart may be missing. Equal values may be shown once. About 83,000 compounds went through this panel and 20% of them were active in at least one assay; those are over-represented in the sample as a whole.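 48-hour exposure, single concentration, 96-well plates; percent growth endpoint where 0 means no net growth. Active: below 10.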 Activity calls are given as the source filed them.

Tests used:
Experiment in all cases: NCI-60 one-dose screen, 48 h (100 = growth as untreated, 0 = no growth, -100 = all killed)
Settings in all cases: 10 µM unless noted
[1] = tested on: HCT-15 colon
[2] = tested on: HT29 colon
[3] = tested on: SNB-75 CNS
[4] = tested on: SNB-19 CNS
[5] = tested on: U251 CNS
[6] = tested on: PC-3 prostate
[7] = tested on: SK-MEL-5 melanoma
[8] = tested on: UACC-62 melanoma
[9] = tested on: LOX IMVI melanoma
[10] = tested on: SK-MEL-28 melanoma

Measured: growth

CCN(CC)CCC(CNc1ccnc2cc(Cl)ccc12)c1ccc(OC)cc1 (stereo not given)
inactive: [1] 42.6% and 30.8% | [2] 26.4% and 14% | [3] 68.6% and 34.1% | [4] 98.5% and 92.2% | [5] 58.5% and 50.6% | [6] 66.5% and 62.2% | [7] 38.3% and 30.4% | [8] 45.3% and 51.9% | [9] 40.2% and 32.1%
active: [10] -78.4% and -54.7%

CC12CCC(CC1)C(C)(C)O2
inactive: [1] 97.2% | [2] 95.1% | [3] 74% | [4] 103% | [5] 103% | [6] 99.7% | [7] 102% | [8] 103% | [9] 97.4% | [10] 114%

COc1cc(Nc2nc3ccccc3nc2NS(=O)(=O)c2ccc(NC(=O)c3ccc(C)c(OC)c3)cc2)cc(OC)c1
inactive: [1] 60.3% and 13.4% | [4] 68.2% and 39.1% | [5] 55.4% and 21.5% | [6] 21.5% and 11.1%
32% (inactive) and -34.7% (active): [3]
85.3% (inactive) and -25.7% (active): [7]
63.8% (inactive) and -17.5% (active): [10]
53.7% (inactive) and 5.41% (active): [2]
52.7% (inactive) and 2.52% (active): [9]
56.4% (inactive) and -32.5% (active): [8]

CC(=O)Nc1cc(S(=O)(=O)O)cc2cc(S(=O)(=O)O)c(N=Nc3ccccc3)c(O)c12
inactive: [1] 116% and 111% | [2] 118% and 92.2% | [3] 92.8% and 98.1% | [4] 110% and 99.9% | [5] 110% and 101% | [6] 88.3% and 94.9% | [7] 99.4% | [8] 108% and 92.2% | [9] 103% and 98.7% | [10] 119% and 116%

Cc1n[nH]c(=O)n(/N=C\c2c[nH]c3ccccc23)c1=O
inactive: [1] 105% | [2] 101% | [3] 84% | [4] 105% | [5] 98.8% | [6] 97.9% | [7] 102% | [8] 107% | [9] 99.4% | [10] 105%

COc1ccccc1NC(=O)OCC#CCOC(=O)Nc1ccccc1OC
inactive: [1] 114% and 88.6% | [2] 100% and 103% | [3] 92.9% and 84.7% | [4] 104% and 88.7% | [5] 97.4% and 96.4% | [6] 102% and 89.3% | [7] 94.2% and 88.6% | [8] 83.7% and 73.2% | [9] 96.9% and 100% | [10] 106% and 88.1%

Cc1cc(O)c(C(C)C)cc1N
inactive: [1] 101% and 104% | [2] 101% and 116% | [3] 79% and 97% | [4] 117% | [5] 104% and 103% | [6] 106% and 98.4% | [7] 106% and 98.9% | [8] 97.5% and 111% | [9] 98.1% and 94.7% | [10] 113% and 111%

Cn1c(SSc2ccc(-c3cccnc3)n2C)ccc1-c1cccnc1
inactive: [1] 111% and 104% | [2] 110% and 115% | [3] 89.4% and 97.7% | [4] 110% and 109% | [5] 72.6% and 106% | [6] 65% and 68.2% | [7] 95.6% and 91.6% | [8] 82.5% and 109% | [9] 59% and 98.2% | [10] 98.9% and 104%

Cc1c(Cl)cccc1NCN1C(=O)c2ccccc2C1=O
inactive: [1] 98.4% | [2] 104% | [3] 94.4% | [4] 110% | [5] 95.5% | [6] 101% | [7] 99.5% | [8] 114% | [9] 97% | [10] 112%

CC(C(=O)O)n1cc(C#N)c(=O)[nH]c1=O (stereo not given)
inactive: [1] 104% and 102% | [2] 110% and 104% | [3] 83.7% and 76.9% | [4] 107% and 101% | [5] 111% and 107% | [6] 95.3% | [7] 105% and 102% | [8] 103% and 99.7% | [9] 110% and 98.6% | [10] 110%

COc1cc2c(Nc3ccc(Cl)c(Cl)c3F)ncnc2cc1OCC1C[C@@H]2CN(C)C[C@@H]2C1 (stereo not given in full)
active: [1] -89.2% and -0.559% | [2] -90.2% and -11.5% | [3] -96% and -40.9% | [7] -97.6% and -97.4% | [8] -86.3% and -27.8% | [9] -92% and -92.9% | [10] -96.3% and -63.1%
-97.6% (active) and 13% (inactive): [5]
-93.5% (active) and 32.1% (inactive): [4]
-57.1% (active) and 15.6% (inactive): [6]

O=CC(O)C(O)C(O)CO (stereo not given)
inactive: [1] 100% | [2] 113% and 102% | [3] 104% and 97.8% | [4] 103% and 113% | [5] 102% and 105% | [6] 41.2% and 98.4% | [7] 87.1% and 103% | [8] 96.6% and 117% | [9] 99.5% and 100% | [10] 104% and 109%

NS(=O)(=O)c1cc2c(cc1Cl)NC(C(Cl)Cl)NS2(=O)=O (stereo not given)
inactive: [1] 95.3% and 101% | [2] 101% and 114% | [3] 77.7% and 114% | [4] 104% and 105% | [5] 86.5% and 104% | [6] 99% and 99.8% | [7] 99.7% and 102% | [8] 103% | [9] 98.6% and 99.9% | [10] 99.8% and 115%

Cc1cc(C)c(N)c(Br)c1
inactive: [1] 106% and 95.4% | [2] 102% and 90.4% | [3] 83.3% and 74.5% | [4] 107% and 94.7% | [5] 105% and 104% | [6] 102% and 91.9% | [7] 103% and 96.3% | [8] 108% and 94.5% | [9] 106% and 96.4% | [10] 110% and 102%

O=C1OC2(c3ccccc31)c1ccc(O)c(O)c1Oc1c2ccc(O)c1O
inactive: [1] 94.5% and 123% | [2] 102% and 116% | [3] 101% and 88.3% | [4] 110% and 108% | [5] 104% | [6] 81% and 89.2% | [7] 106% and 100% | [8] 108% and 102% | [9] 90.7% and 103% | [10] 112% and 117%
